Measured values from paper PMC7862700, “An all-to-all approach to the identification of sequence-specific readers for epigenetic DNA modifications on cytosine”.

Assays:
Assay in all cases: DAPPL (digital affinity profiling via proximity ligation, sequencing); 10 mM Tris-HCl pH 7.5, 50 mM NaCl, 1 mM DTT, 4% glycerol, room temperature, 30 min; GST-TFs on glutathione beads, 16-mer random dsDNA library, 0.1% formaldehyde crosslink after washing; high values mean tight binding
Conditions in all cases: protein: recombinant; tags: N-terminal GST; dsDNA, one strand shown
FLI1 = biological target: T1, FLI1 (Homo sapiens, UniProt Q01543 1-452)
T1 sequence: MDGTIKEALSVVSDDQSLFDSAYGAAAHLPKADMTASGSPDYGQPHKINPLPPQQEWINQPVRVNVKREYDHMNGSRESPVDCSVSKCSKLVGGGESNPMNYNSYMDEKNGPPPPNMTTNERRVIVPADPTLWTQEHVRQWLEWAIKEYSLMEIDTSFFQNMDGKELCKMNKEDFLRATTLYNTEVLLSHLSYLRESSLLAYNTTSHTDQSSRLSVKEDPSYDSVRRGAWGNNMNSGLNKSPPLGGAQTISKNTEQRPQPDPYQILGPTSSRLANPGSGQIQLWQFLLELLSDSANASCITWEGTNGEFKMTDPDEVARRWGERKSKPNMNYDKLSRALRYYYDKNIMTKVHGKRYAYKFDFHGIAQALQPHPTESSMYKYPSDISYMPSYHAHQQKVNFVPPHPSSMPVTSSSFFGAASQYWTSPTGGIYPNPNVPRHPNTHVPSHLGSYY
Method in brief: (§1)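 After expression in yeast as GST fusions, human transcription factors were bound to glutathione beads, DNA-barcoded and mixed with a tag-only sample. The pools were incubated with 200 nmole of a 16-mer random double-stranded DNA library in Tris/NaCl/DTT/glycerol buffer (30 min, room temperature), washed and crosslinked with 0.1% formaldehyde. Proximity ligation with BsaI/T4 ligase ran for 1 h at 37 °C, before PCR amplification and sequencing on an Illumina NextSeq500. Binding signal is a hexamer's read frequency for a factor divided by its frequency for the tag-only sample.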

ELK1 = biological target: T2, ELK1 (Homo sapiens, UniProt P19419 1-428)
T2 sequence: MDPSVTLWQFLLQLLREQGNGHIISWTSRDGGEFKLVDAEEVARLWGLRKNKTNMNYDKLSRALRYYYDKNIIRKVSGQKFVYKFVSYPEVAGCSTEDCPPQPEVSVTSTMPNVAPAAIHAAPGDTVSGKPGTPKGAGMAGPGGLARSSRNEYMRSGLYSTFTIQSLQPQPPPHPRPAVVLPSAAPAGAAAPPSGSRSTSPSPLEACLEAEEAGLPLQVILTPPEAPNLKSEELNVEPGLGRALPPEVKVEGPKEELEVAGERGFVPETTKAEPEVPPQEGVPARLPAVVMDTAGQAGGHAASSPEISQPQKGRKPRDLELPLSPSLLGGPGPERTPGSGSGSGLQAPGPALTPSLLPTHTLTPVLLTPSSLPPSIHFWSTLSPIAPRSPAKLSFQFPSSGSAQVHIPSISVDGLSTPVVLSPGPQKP
Method in brief: as §1

GABPA = biological target: T3, GABPA (Homo sapiens, UniProt Q06546 1-454)
T3 sequence: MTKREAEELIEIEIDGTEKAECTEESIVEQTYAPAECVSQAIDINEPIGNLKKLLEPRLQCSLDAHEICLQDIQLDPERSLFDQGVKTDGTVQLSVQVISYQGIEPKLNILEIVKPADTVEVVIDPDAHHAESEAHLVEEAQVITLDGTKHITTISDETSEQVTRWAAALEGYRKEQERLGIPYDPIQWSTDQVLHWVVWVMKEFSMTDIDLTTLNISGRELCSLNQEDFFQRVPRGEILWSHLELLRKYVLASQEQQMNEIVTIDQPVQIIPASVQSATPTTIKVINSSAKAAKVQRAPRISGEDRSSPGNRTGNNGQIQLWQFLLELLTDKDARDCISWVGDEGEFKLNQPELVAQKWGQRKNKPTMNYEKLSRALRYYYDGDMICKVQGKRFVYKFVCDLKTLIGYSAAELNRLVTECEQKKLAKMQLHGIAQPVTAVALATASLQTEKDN
Method in brief: as §1

ERG = biological target: T4, ERG (Homo sapiens, UniProt P11308 1-479)
T4 sequence: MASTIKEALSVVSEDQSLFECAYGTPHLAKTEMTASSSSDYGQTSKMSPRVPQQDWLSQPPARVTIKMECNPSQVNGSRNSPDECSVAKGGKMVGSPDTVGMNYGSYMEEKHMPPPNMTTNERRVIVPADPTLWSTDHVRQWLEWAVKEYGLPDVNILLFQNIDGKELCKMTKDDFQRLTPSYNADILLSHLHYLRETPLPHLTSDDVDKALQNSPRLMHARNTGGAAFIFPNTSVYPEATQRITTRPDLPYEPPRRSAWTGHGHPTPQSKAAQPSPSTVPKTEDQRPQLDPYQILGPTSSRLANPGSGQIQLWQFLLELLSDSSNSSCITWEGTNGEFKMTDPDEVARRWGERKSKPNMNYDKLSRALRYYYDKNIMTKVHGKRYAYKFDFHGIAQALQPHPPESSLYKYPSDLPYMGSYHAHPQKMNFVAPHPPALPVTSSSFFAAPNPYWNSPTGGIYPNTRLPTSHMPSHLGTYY
Method in brief: as §1

ELF1 = ELF1 (Homo sapiens, UniProt P32519 1-619)
Method in brief: as §1

EHF = biological target: T5, EHF (Homo sapiens, UniProt Q9NZC4 1-300)
T5 sequence: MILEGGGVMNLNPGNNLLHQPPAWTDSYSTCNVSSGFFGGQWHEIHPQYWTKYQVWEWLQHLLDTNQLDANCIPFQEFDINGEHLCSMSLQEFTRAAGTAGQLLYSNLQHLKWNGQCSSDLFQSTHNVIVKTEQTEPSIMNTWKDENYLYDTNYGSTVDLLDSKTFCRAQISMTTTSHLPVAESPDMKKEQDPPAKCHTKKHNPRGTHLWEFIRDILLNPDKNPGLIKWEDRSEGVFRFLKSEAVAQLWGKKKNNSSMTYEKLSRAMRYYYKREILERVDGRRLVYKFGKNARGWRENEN
Method in brief: as §1

SPI1 = SPI1 (Homo sapiens, UniProt P17947 1-270)
Method in brief: as §1

SPIB = SPIB (Homo sapiens, UniProt Q01892 1-262)
Method in brief: as §1

ELK3 = biological target: T6, ELK3 (Homo sapiens, UniProt P41970 1-407)
T6 sequence: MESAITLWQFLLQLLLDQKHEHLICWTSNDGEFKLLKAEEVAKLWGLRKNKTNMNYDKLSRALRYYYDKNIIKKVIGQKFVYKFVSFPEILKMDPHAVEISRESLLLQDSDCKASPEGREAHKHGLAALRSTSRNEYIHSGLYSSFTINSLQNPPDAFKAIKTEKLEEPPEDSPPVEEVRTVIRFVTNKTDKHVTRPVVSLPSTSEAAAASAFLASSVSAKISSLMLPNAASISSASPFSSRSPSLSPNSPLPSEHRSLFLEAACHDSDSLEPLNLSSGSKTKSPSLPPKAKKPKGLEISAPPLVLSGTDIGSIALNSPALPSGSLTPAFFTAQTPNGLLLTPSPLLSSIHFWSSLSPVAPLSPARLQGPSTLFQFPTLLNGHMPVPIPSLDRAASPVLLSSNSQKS
Method in brief: as §1

FEV = biological target: T7, FEV (Homo sapiens, UniProt Q99581 1-238)
T7 sequence: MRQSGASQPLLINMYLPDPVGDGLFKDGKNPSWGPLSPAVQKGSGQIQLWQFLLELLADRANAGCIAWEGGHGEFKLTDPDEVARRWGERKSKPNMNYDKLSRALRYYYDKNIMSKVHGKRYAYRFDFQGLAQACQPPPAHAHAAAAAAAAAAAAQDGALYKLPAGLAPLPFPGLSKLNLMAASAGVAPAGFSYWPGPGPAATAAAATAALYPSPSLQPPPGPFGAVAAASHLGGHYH
Method in brief: as §1

ETV5 = ETV5 (Homo sapiens, UniProt P41161 1-510)
Method in brief: as §1

SPIC = biological target: T8, SPIC (Homo sapiens, UniProt Q8N5J4 1-248)
T8 sequence: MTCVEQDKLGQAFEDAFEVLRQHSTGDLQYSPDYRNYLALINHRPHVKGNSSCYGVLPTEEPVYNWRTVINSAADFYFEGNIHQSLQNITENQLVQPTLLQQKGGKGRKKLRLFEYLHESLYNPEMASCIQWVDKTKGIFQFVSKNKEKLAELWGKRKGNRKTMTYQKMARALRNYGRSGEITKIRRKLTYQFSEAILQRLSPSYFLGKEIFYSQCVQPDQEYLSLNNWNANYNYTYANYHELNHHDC
Method in brief: as §1

ELF4 = ELF4 (Homo sapiens, UniProt Q99607 1-663)
Method in brief: as §1

ELK4 = biological target: T9, ELK4 (Homo sapiens, UniProt P28324-2 1-405)
T9 sequence: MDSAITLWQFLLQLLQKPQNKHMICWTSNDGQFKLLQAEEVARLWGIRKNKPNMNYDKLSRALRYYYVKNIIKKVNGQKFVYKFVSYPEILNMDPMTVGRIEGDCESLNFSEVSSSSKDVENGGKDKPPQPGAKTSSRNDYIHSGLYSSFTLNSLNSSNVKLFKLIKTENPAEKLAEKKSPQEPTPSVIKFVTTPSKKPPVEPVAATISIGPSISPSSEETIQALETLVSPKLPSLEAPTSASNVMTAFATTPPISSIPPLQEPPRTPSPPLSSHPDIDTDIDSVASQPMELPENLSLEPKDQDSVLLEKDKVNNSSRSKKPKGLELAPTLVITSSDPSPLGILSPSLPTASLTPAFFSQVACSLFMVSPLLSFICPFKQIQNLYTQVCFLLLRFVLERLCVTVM
Method in brief: as §1

ELF3 = biological target: T10, ELF3 (Homo sapiens, UniProt P78545 1-371)
T10 sequence: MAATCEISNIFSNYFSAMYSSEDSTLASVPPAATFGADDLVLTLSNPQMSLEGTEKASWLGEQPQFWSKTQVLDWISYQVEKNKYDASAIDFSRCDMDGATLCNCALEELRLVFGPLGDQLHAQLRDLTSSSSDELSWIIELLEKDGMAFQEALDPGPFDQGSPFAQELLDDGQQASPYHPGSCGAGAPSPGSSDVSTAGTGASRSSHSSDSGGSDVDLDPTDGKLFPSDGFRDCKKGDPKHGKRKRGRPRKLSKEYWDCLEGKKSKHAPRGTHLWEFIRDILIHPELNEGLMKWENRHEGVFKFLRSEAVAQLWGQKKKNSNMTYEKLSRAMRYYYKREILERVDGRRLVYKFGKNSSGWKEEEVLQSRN
Method in brief: as §1

ETV1 = ETV1 (Homo sapiens, UniProt P50549 1-477)
Method in brief: as §1

ETV2 = biological target: T11, ETV2 (Homo sapiens, UniProt O00321 1-342)
T11 sequence: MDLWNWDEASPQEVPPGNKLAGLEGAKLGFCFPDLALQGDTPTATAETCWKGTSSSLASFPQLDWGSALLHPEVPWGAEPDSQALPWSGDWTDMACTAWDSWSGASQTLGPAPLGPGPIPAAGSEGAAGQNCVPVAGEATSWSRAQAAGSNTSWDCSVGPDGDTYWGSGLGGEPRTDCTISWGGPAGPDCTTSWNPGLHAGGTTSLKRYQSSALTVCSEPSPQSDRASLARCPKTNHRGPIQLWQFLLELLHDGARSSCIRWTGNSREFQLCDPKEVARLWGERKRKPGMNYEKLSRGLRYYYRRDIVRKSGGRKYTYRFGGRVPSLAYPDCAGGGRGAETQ
Method in brief: as §1

Chain of ELF1 (P32519 whole entry): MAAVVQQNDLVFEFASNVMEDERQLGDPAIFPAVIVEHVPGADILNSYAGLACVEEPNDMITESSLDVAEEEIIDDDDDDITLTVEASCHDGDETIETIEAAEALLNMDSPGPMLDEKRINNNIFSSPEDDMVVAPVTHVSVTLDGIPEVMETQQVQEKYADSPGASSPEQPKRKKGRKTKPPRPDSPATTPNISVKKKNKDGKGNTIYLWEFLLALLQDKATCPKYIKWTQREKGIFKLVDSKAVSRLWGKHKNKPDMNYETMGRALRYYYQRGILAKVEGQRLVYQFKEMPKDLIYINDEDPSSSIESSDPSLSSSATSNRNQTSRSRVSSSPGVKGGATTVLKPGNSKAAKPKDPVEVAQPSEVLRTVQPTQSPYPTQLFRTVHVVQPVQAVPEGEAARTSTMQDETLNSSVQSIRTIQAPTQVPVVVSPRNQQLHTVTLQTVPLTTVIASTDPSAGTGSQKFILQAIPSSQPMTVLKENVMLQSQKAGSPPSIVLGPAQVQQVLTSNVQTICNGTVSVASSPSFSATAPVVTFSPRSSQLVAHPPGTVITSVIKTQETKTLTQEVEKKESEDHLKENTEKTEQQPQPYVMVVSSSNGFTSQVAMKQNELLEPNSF
Chain of ETV5 (P41161 whole entry): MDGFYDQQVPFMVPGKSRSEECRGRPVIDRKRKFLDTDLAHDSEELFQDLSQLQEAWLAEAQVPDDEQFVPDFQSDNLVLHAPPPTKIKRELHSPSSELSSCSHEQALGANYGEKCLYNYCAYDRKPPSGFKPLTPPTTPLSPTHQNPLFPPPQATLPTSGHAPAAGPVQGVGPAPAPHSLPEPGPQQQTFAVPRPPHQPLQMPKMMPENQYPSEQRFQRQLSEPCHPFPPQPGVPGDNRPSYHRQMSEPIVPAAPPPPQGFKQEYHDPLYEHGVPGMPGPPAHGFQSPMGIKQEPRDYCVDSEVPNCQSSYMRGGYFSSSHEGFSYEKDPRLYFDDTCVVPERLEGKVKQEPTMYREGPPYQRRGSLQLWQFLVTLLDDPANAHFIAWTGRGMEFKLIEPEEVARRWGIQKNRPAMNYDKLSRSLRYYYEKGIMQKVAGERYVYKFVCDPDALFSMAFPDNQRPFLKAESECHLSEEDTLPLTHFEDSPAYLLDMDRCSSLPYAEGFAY
Chain of SPIB (Q01892 whole entry): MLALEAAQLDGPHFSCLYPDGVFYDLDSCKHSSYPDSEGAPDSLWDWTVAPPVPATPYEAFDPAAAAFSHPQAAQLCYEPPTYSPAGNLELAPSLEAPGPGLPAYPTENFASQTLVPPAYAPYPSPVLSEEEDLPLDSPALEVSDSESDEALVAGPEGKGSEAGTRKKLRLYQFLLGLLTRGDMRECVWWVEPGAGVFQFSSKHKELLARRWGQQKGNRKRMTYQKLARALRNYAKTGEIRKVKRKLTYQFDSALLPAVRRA
Chain of ELF4 (Q99607 whole entry): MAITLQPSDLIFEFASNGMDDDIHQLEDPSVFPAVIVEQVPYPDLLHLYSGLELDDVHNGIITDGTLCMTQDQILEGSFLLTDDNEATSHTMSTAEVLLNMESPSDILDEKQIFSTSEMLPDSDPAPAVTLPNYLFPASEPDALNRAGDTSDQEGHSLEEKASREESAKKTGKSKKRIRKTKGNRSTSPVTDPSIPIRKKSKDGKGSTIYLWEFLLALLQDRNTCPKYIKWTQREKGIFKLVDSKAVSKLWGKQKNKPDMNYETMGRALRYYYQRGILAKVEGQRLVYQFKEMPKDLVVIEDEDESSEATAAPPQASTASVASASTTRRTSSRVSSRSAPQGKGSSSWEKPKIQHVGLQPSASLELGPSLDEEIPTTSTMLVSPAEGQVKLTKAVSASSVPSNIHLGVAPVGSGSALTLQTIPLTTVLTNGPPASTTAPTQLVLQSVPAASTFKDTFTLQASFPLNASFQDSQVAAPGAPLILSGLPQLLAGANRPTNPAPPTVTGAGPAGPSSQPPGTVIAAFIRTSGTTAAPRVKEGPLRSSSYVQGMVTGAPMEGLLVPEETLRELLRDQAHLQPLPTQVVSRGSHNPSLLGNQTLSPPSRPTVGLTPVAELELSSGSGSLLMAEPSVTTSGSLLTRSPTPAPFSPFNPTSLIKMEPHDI
Chain of ETV1 (P50549 whole entry): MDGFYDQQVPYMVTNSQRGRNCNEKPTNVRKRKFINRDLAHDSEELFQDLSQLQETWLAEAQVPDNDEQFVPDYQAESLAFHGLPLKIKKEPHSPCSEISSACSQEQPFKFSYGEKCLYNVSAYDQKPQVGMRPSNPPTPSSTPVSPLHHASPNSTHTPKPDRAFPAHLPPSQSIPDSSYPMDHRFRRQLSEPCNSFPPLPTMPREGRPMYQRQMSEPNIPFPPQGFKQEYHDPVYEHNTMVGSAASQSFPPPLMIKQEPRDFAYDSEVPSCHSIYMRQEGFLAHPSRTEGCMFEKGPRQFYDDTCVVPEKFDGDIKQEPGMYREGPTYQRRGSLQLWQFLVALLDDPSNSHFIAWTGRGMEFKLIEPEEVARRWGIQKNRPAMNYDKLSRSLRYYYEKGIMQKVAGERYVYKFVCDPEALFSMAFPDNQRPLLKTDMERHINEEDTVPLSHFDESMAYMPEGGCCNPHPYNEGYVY

Sequence	binding signal (FLI1)	binding signal (ELK1)	binding signal (GABPA)	binding signal (ERG)	binding signal (ELF1)	binding signal (EHF)	binding signal (SPI1)	binding signal (SPIB)	binding signal (ELK3)	binding signal (FEV)	binding signal (ETV5)	binding signal (SPIC)	binding signal (ELF4)	binding signal (ELK4)	binding signal (ELF3)	binding signal (ETV1)	binding signal (ETV2)
GGGCTC	1.21 fold enrichment (6-mer frequency, TF over GST control)	1.24 fold enrichment (6-mer frequency, TF over GST control)	1.32 fold enrichment (6-mer frequency, TF over GST control)	1.17 fold enrichment (6-mer frequency, TF over GST control)	1.2 fold enrichment (6-mer frequency, TF over GST control)	1.03 fold enrichment (6-mer frequency, TF over GST control)	1.11 fold enrichment (6-mer frequency, TF over GST control)	1.26 fold enrichment (6-mer frequency, TF over GST control)	1.22 fold enrichment (6-mer frequency, TF over GST control)	1.15 fold enrichment (6-mer frequency, TF over GST control)	1.18 fold enrichment (6-mer frequency, TF over GST control)	1.19 fold enrichment (6-mer frequency, TF over GST control)	1.26 fold enrichment (6-mer frequency, TF over GST control)	1.09 fold enrichment (6-mer frequency, TF over GST control)	1.19 fold enrichment (6-mer frequency, TF over GST control)	1.29 fold enrichment (6-mer frequency, TF over GST control)	
GCCCGC	1.09 fold enrichment (6-mer frequency, TF over GST control)	1.15 fold enrichment (6-mer frequency, TF over GST control)	1.1 fold enrichment (6-mer frequency, TF over GST control)	1.1 fold enrichment (6-mer frequency, TF over GST control)	1.07 fold enrichment (6-mer frequency, TF over GST control)	1.09 fold enrichment (6-mer frequency, TF over GST control)	1.01 fold enrichment (6-mer frequency, TF over GST control)	1.03 fold enrichment (6-mer frequency, TF over GST control)	1.24 fold enrichment (6-mer frequency, TF over GST control)	1.11 fold enrichment (6-mer frequency, TF over GST control)	1.02 fold enrichment (6-mer frequency, TF over GST control)	1.34 fold enrichment (6-mer frequency, TF over GST control)	1.19 fold enrichment (6-mer frequency, TF over GST control)	1.15 fold enrichment (6-mer frequency, TF over GST control)		1.06 fold enrichment (6-mer frequency, TF over GST control)	1.16 fold enrichment (6-mer frequency, TF over GST control)
GTCCAC	1.03 fold enrichment (6-mer frequency, TF over GST control)	1.07 fold enrichment (6-mer frequency, TF over GST control)	1.11 fold enrichment (6-mer frequency, TF over GST control)	1.03 fold enrichment (6-mer frequency, TF over GST control)	1.02 fold enrichment (6-mer frequency, TF over GST control)	1.12 fold enrichment (6-mer frequency, TF over GST control)	1.02 fold enrichment (6-mer frequency, TF over GST control)	1.09 fold enrichment (6-mer frequency, TF over GST control)	1.04 fold enrichment (6-mer frequency, TF over GST control)	1.08 fold enrichment (6-mer frequency, TF over GST control)	1.07 fold enrichment (6-mer frequency, TF over GST control)	1.05 fold enrichment (6-mer frequency, TF over GST control)	1.06 fold enrichment (6-mer frequency, TF over GST control)	1.07 fold enrichment (6-mer frequency, TF over GST control)			1.14 fold enrichment (6-mer frequency, TF over GST control)
